Bioassay records deposited in PubChem by several laboratories.
Sampled rows, rich in hits. Any-hit rate of the full collection: about 5%.
SENP8 block-1 – SENP8 protease inhibitors, primary screen, biochemical, luminescence; purified SENP8, Z-RLRGG-aminoluciferin cleavage; inhibition, % at 10 µM; 1.2% of 330,000 active; AID 2540, 2010; in the data active means inhibition above about 50%
SENP7 inh – SENP7 protease inhibitors, primary screen, biochemical, luminescence, uHTS; Sentrin-specific protease 7 (Homo sapiens), Q9BQF6; recombinant SENP7, Z-RLRGG-aminoluciferin luminescence, 40 min; inhibition, % at 5 µM; 1.5% of 330,000 active;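 active means inhibition above about 50% at the single test dose, limit read from the data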;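 further: plate controls were DMSO with enzyme for no effect and no enzyme buffer wells for full effect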
EBI2 antag – EBI2 receptor antagonists, beta-arrestin recruitment, primary screen, cell-based, luminescence, 7a,25-OHC stimulation, uHTS. G-protein coupled receptor 183 (Homo sapiens), P32249. 7a,25-OHC stimulated. inhibition, % at 5 µM. 0.81% of 360,000 active. AID 651636, 2012; in the data active means inhibition above about 38%;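 further: enzyme fragment complementation signal reports receptor beta-arrestin coupling in cells; 0% = agonist plus DMSO wells and 100% = wells without agonist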
SENP8 block-2 – human SENP8 protease inhibitors, primary screen, biochemical, fluorescence, Nedd8 protein substrate, uHTS; Sentrin-specific protease 8 (Homo sapiens), Q96LD8; recombinant SENP8; inhibition, % at 20 µM; 0.64% of 360,000 active; in the data active means inhibition mostly above about 40%, no sharp cut-off; inactive means mostly below about 27%
AHR act – AHR activators, primary screen, cell-based, luminescence, luciferase reporter, human | Aryl hydrocarbon receptor (Homo sapiens), P35869 | AHR-responsive luciferase reporter cells | activation, % at 5 µM | 2.5% of 320,000 active; in the data active means activation above about 47%;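 further: 0% = vehicle wells and 100% = reference agonist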
Target sequence (P35869 whole entry, looked up): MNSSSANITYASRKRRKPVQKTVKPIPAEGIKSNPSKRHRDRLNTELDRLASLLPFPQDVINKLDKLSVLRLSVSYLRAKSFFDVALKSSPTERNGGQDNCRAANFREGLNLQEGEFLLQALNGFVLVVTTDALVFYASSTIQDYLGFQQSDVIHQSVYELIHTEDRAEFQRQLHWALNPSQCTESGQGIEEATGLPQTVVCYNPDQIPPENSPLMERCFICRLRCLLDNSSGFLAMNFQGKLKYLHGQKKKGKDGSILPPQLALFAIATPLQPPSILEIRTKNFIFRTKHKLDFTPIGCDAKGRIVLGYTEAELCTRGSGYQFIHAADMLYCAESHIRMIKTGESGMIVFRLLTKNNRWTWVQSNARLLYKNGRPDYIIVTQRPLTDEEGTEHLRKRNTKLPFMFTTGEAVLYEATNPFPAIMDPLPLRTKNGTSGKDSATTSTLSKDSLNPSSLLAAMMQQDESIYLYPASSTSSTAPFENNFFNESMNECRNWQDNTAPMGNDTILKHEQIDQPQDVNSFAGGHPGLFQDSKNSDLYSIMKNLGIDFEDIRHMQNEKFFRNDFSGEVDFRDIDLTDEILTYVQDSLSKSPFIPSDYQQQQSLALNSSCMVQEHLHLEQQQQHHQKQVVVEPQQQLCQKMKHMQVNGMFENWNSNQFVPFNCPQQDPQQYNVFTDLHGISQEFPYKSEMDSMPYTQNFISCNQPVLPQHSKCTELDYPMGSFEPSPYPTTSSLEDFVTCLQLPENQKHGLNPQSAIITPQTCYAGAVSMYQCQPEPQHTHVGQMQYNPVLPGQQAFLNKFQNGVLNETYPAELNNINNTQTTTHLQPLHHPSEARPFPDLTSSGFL
SENP6 inh – SENP6 protease inhibitors, primary screen, biochemical, luminescence, uHTS; Sentrin-specific protease 6 (Homo sapiens), Q9GZR1; 1.8% of 330,000 active; AID 2599, 2010; Recombinant SENP6 catalytic domain, aminoluciferin luminescence; inhibition, % at 10 µM;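 active means inhibition above about 50% at the single tested dose, limit read from the data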;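 further: plate controls were DMSO wells with enzyme for no effect and DMSO wells lacking enzyme for full effect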
SENP8 confirm – SENP8 protease inhibitors, retest, confirmation, biochemical, luminescence, single concentration. 40% of 6,200 active. Recombinant SENP8, Z-RLRGG-aminoluciferin luminescence, 60 min. inhibition, % at 12.5 µM. shares compounds with SENP7 inh. AID 488912, 2010;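 active means mean inhibition across replicates above about 50%, limit read from the data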
SENP6 confirm – SENP6 protease inhibitors, confirmation, biochemical, luminescence, single concentration. shares compounds with SENP7 inh. recombinant SENP6, Z-RLRGG-aminoluciferin luminescence. inhibition, % at 12.5 µM. 58% of 6,200 active. AID 488915, 2010
SENP7 conf – SENP7 protease inhibitors, retest, confirmation, biochemical, luminescence, single concentration | shares compounds with SENP7 inh | recombinant SENP7, Z-RLRGG-aminoluciferin luminescence, 40 min | inhibition, % at 12.5 µM | 69% of 6,200 active
Casp3 select – caspase-3 protease inhibitors, confirmation, selectivity assay for SENP inhibitor project, biochemical, single concentration | inhibition, % at 12.5 µM | shares compounds with SENP7 inh | purified caspase-3, Z-DEVD-aminoluciferin luminescence, 60 min | 60% of 6,200 active;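 active means mean inhibition above about 50%, limit read from the data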;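 further: plate controls were enzyme with DMSO for no effect and wells without caspase-3 for full effect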
SENP luc ctr – counter-screen for SENP inhibitors: luminescence interference. shares compounds with SENP7 inh. Pre-incubated SENP8/Z-RLRGG-aminoluciferin, luciferase luminescence interference. inhibition, % at 12.5 µM. 39% of 6,200 active. AID 488919;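 active means mean inhibition above about 50% when retested at one dose, limit read from the data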;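 further: plate controls were DMSO wells with completed reaction for no effect and substrate without enzyme for full effect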
The depositor's hits bear a star; x = no result shown.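 How the source made its calls, unless noted: active means mean inhibition above about 50% in the one-dose retest (limit read from the data); inactive means the rest.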

SMILES	SENP8 block-1	SENP7 inh	EBI2 antag	SENP8 block-2	AHR act	SENP6 inh	SENP8 confirm	SENP6 confirm	SENP7 conf	Casp3 select	SENP luc ctr
CCN(CC)c1ccc(C=Nc2ccc(C)cc2)c(O)c1	-1	-2	2	21	9	0	x	x	x	x	x
O=C(COc1ccc2c(c1)OCO2)Nc1nccs1	90*	95*	0	8	59*	96*	95*	95*	102*	97*	93*
O=C(Nc1cccc(-c2nn[nH]n2)c1)c1ccc(Cl)s1	22	16	1	2	-2	51*	42	36	72*	35	58*
Cn1cccc1C(=O)C(=O)Nc1ccc(F)c(F)c1	80*	83*	-9	8	-6	89*	43	39	77*	53*	42
Cc1ccc(SCc2ccc(C(=O)N3CCCC3)cc2)cc1	-2	7	3	1	0	5	x	x	x	x	x
O=C(CSc1ccccc1)N1CCN(c2ccc(F)cc2)CC1	5	2	21	19	0	-18	x	x	x	x	x
COc1ccc(/C=N/N2CCN(c3ccccc3OC)CC2)cc1Br	32	12	2	20	-5	59*	39	42	76*	19	8
O=C(CSc1ccccn1)N/N=C/c1cc([N+](=O)[O-])ccc1O	6	15	5	27*	1	52*	33	26	65*	58*	36
O=C(CC1Nc2ccccc2NC1=O)NCCCN1CCCCCC1 (configuration not stated)	1	5	-3	-345	2	10	x	x	x	x	x
COc1ccc(/C=C/C(=O)N2CC(C)OC(C)C2)cc1OC (configuration not stated)	-9	-3	-1	-108	5	-2	x	x	x	x	x
C=CCn1c(SCC(=O)Nc2ccc(NC(=O)c3ccco3)c(OC)c2)nnc1-c1ccncc1	-4	13	-17	1	-1	74*	-24	-20	-11	-12	-8
CCSc1nn2c(=O)c3ccccc3nc2s1	24	30	-1	17	-1	58*	39	36	70*	76*	47
CC(C)CC1NC(=O)N(Cc2cc(=O)n3ccsc3n2)C1=O (configuration not stated)	3	2	-1	-24	-1	-27	x	x	x	x	x
Cc1ccnc(NC(=O)CCC(=O)c2cccs2)c1	75*	56*	-2	-31	6	87*	92*	91*	99*	95*	91*
CCOC(=O)Cc1csc(NC(=O)CSc2ncnc3c2cnn3-c2ccc(OC)cc2)n1	71*	52*	26	-333	4	75*	42	69*	59*	84*	12
COc1ccc(-c2cc3ccc(O)cc3oc2=O)cc1OC	95*	100*	-5	-382	9	99*	99*	100*	103*	99*	96*
COc1ccc(N(CC(=O)NCCSc2ccccn2)S(=O)(=O)c2ccccc2)cc1OC	3	0	-7	13	1	5	x	x	x	x	x
O=C(Nc1ccccc1)c1ccc(COc2ccccc2)cc1	-9	64*	2	3	1	44	-26	-12	-4	-1	-5
Cc1cc(=O)n2[nH]c(-c3ccccc3)cc2n1	-12	6	-5	-74	31	12	x	x	x	x	x
O=C(Nc1ccc(Cl)cc1)C1=Cc2ccccc2OC1	45	45	18	-19	72*	66*	53*	62*	87*	35	34
COc1cccc(-c2cccc(NC(=O)C3CCN(C4CCOCC4)CC3)c2)c1	-9	-17	-1	18	4	-17	x	x	x	x	x
Cc1nnc(SCC(=O)Nc2ccc3c(c2)OCO3)n(N)c1=O	-1	-4	-7	4	42	-3	x	x	x	x	x
Cc1ccc2c(c1)COc1c3ccc(C(=O)O)cc3nn1-2	95*	100*	5	-68	-9	95*	96*	96*	101*	97*	95*
COc1ccc2nc(C)c3cc(C)oc3c2c1	-8	-5	-2	1	-3	-17	x	x	x	x	x
Cc1ccccc1N=CC1=C(O)c2ccccc2C1=O	93*	102*	4	40*	28	98*	94*	98*	102*	97*	54*
SMILES	SENP8 block-1	SENP7 inh	EBI2 antag	SENP8 block-2	AHR act	SENP6 inh	SENP8 confirm	SENP6 confirm	SENP7 conf	Casp3 select	SENP luc ctr
O=C(/C=C/c1ccco1)N1CCc2ccccc21	91*	91*	8	13	6	93*	-1	96*	102*	97*	94*
CC(=O)Nc1nc2cc3c(cc2s1)OCCO3	61*	79*	-12	4	6	77*	78*	76*	94*	89*	74*
O=C(c1ccccc1)c1cc2ccc(O)cc2oc1=O	96*	98*	7	-151	-2	95*	98*	99*	102*	98*	96*
Cc1ccccc1C(=O)N(C)c1ccccc1C(=O)NCc1ccccc1	-4	-3	-2	-1	0	-11	x	x	x	x	x
Cc1ccc(N2C(=O)NC(NS(=O)(=O)c3ccccc3)(C(F)(F)F)C2=O)cc1C (configuration not stated)	2	-9	-5	0	-1	6	x	x	x	x	x
CN(Cc1ccccc1)C(=O)c1cccc(NC(=O)C2CCCN(C(=O)OC(C)(C)C)C2)c1 (configuration not stated)	5	2	2	14	3	-5	x	x	x	x	x
O=C(NCc1ccco1)c1cc2ccc(O)cc2oc1=O	95*	96*	-6	-406	5	98*	99*	100*	103*	99*	99*
